# In article PMC7826789 (International Journal of Molecular Sciences, 2021):
smiles,measurement,setting,value
COc1cc(-c2cncc(-c3cnn(C4CCNCC4)c3)c2)cc(OC)c1OC [K05908],Kinases covered,ACVR1,ACVR1
same,Kinases covered,ACVRL1,ACVRL1
CCn1c(-c2nonc2N)nc2c(C#CC(C)(C)O)nc(OCCNC)cc21.Cl [GSK949675],Kinases covered,AKT1,AKT1
same,Kinases covered,AKT2,AKT2
CNC(=O)c1c(F)cccc1Nc1nc(Nc2cc3c(cc2OC)CCN3C(=O)CN(C)C)nc2[nH]ccc12 [GSK1838705],Kinases covered,ALK,ALK
CNCc1ccc(-c2cc(-c3nc(-c4ccc(S(=O)(=O)C(C)C)cc4)cnc3N)on2)cc1 [VE-822],Kinases covered,ATM,ATM
same,Kinases covered,ATR,ATR
CS(=O)(=O)c1ccc(-c2cnc(N)c(C(=O)Nc3ccccc3)n2)cc1 [VE-821],Kinases covered,ATR,ATR
CN1C(=O)c2ccccc2N(C)c2nc(Nc3cnn(C4CCNCC4)c3)ncc21 [XMD-17-51],Kinases covered,AURKA,AURKA
COc1ccccc1-c1cc(/C=C2\C(=O)Nc3ncc(Br)cc32)cc(Br)c1O [GW442130X],Kinases covered,AURKA,AURKA
CCn1cc(-c2ccnc3[nH]c(-c4cccc(CN(C)C)c4)cc23)c(-c2ccc(NC(=O)N(C)C)cc2)n1 [GSK1070916],Kinases covered,AURKB,AURKB
Cn1ccc2ncnc(Oc3ccc(Nc4nc5ccccc5[nH]4)cc3)c21 [TPKI-72],Kinases covered,AURKB,AURKB
